From the supplement of paper PMC6555819

Assays:
Assay in all cases: PBM binding z-score (relative to random genomic background probes); higher = stronger binding; sequences stand for … in GC…GCGATTGACAGCGTAGAATGAAGG
[1] = tested on: RARb homodimer (NR concentration 270 nM)
How it was run: (§1)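 For binding z-scores, the reference was random background probes on custom Agilent 4×180K protein-binding microarrays. These arrays were incubated 1 h with ligand-free nuclear receptor dimers in PBS pH 7.4, 2% milk, 0.02% Triton X-100, 1 mM DTT, 0.2 mg/mL BSA and 0.4 mg/ml salmon testes DNA. Fluorescence was scanned after antibody detection of each partner (one per run) and regression-normalized.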

[2] = tested on: RARg:RXRa (NR concentration 270 nM, RXRa partner concentration 90 nM)
How it was run: as §1

[3] = tested on: RARg homodimer (NR concentration 270 nM)
How it was run: as §1

[4] = tested on: RXRa DBDmut IVT, anti-RXR (DBD mutation: RXRa K156A/R161A, NR concentration 90 nM)
How it was run: as §1

[5] = tested on: RXRa homodimer (NR concentration 180 nM)
How it was run: as §1

[6] = tested on: THRa:RXRa (NR concentration 90 nM, RXRa partner concentration 90 nM)
How it was run: as §1

[7] = tested on: THRa homodimer (NR concentration 90 nM)
How it was run: as §1

[8] = tested on: VDR homodimer (NR concentration 270 nM)
How it was run: as §1

Sequence	PBM binding z-score [1]	PBM binding z-score [2]	PBM binding z-score [3]	PBM binding z-score [4]	PBM binding z-score [5]	PBM binding z-score [6]	PBM binding z-score [7]	PBM binding z-score [8]
AGTCAAAGTTCATGTAGGTAACGTAAGATATGCT	3.73	5.31	5.84	4.74	4.45	2.65	-0.0581	4.64
AGCTCTAGGTAAGACTCAGTTCAGTGAAGAACGC	0.218	-0.161	-0.269	0.149	-0.208	0.465	0.312	1.14
CGTCAAAGTTCATCTAAGGTAACGTAAAGCACGC	4.35	5.77	6.43	5.14	4.66	5.26	2.52	5.45
CAATCTAGGTCAAGAGGTCAAAGTCCGCTTCCCG	5.66	8.19	7.48	2.79	8.19	4.5	2.95	5.19
CAAACTAGGTCAAGAGGTCTAAGTCCGCTTCCCG	3.42	4.23	4.4	1.73	2.76	2.82	1.1	1.23
CCTAGTTGGTCAGGAGGTCAAACACCGGATATGA	4.15	5.37	4.68	1.15	5.72	3.5	1.99	3.16
CGAACTAGGTCAAGGACAGTGCATCTCCGCACGC	3.51	4.21	4.75	1.45	2.72	3.28	2.03	0.69
AGAATGAGGTTGCCAAAGATCAGGGAAACGCTTG	-0.195	0.266	0.336	0.261	0.9	0.855	-0.384	-0.0161
TCGAGTAGGTTAGAGGCATTCAGAATGGCGTCGA	-0.851	-0.25	-0.164	-0.37	0.0736	-1.08	-1.15	-0.449
ACTATTAGTTGAGACGAGGGCAGCCGATAGGTTG	0.756	0.374	0.715	0.298	0.449	2.02	0.0606	0.189
CACCCTAGGTCAGGGCCAGTATAGGAGGAACGTT	2.67	3.33	3.69	-0.329	1.99	2.23	0.911	-0.219
TCTTGTATATCAGCAGGTTAAGAAAGCTGGCCAA	0.756	0.511	0.266	1.05	0.75	0.759	0.0914	0.143
CCTACTGGGCCACGAAAGGTCATTGATTCAGTGA	4.53	4.73	4.37	0.61	5.18	3.67	0.798	2.59
GGAACGAGGGCATTCGAGTTGAAAGCATGGCGAT	0.677	1.02	1.19	3.05	1.12	3.9	-0.523	3.1
CCGACTGGGTCAGAAAGGTTACCATACCATCCGG	3.1	3.34	3.44	-0.333	3.12	2.09	0.207	1.14
ACTATTAGTTGAGACGAGGGCAACCGATAGGTTG	1.2	0.833	0.861	0.5	0.75	2.7	0.226	0.728
CCATACAGGTGAGAAGGTAACTCAGCCTCGATTA	0.666	0.662	0.72	0.319	0.539	0.148	0.348	-0.195
GCTGCTAGGTCAGGTTGGTCAGCTATCGGGTACG	2.73	2.44	3.56	0.759	0.93	1.84	0.785	0.204
ATACAAAGGTGATCGTGAGGTCGTTGATACTAAC	2.28	3.87	1.85	0.883	2.73	3.66	2.12	2.97

Sequence	PBM binding z-score [1]	PBM binding z-score [2]	PBM binding z-score [3]	PBM binding z-score [4]	PBM binding z-score [5]	PBM binding z-score [6]	PBM binding z-score [7]	PBM binding z-score [8]
CAGCCTAGGTCGGGGCCAGTATAGGAGGAACGTT	0.941	0.359	0.842	-0.52	-0.0745	0.171	-0.524	-0.348
CCTACTGGACCAAAGGTCATTGATTCCAATGCTC	4.9	5.27	4.97	1.85	6.4	3.46	1.67	3.18
TCTTGTTGGTCAAAGGTCACACACTCGAAATGCG	5.33	7.36	6.57	2.02	8.27	4.21	2.56	3.06
CGTCCAAGGTCAGAGACGTCAGTGAATGCCGAGT	3.39	4.24	4.6	2.62	3.33	3.24	1.49	1.24
TCTAGTTGCTCAAAGGTCACACACTCGAAATGCG	5.02	5.93	5.78	1.88	6.66	3.76	1.89	2.12
TCTTGTAGATAAACAGGAGGTTAAGAAAGATCGA	0.563	0.413	0.451	0.64	0.929	0.693	-0.428	-0.0637
CCTGCTAGGTTAATGGTCAGCTAAAGCAGCTCGC	0.863	0.422	0.563	0.452	0.173	0.215	-0.284	-0.175
CGAACGAGGGCATGAGTAGATAGCAAATGCCGAT	0.586	1.22	1.57	2.03	0.713	0.742	-0.437	0.55
TCTTGTAGATCAAGCAGGTTAACAAAGCCTGAGT	0.14	0.253	0.0907	0.714	0.594	0.705	-0.265	0.178
CCTATAAGTTGACCATAAGGGCAACCGAAGCTCG	2.31	2.2	1.31	0.769	0.942	2.44	1.2	1.32
TCGAGTAGGTTACCAATGAGGCATTCAGCTTTCT	-0.0486	0.457	0.0733	0.229	0.47	-0.137	-0.781	-1.08
ATCTCTAGGTACCCAAGTTCAGTGAATGCCGAAC	1.41	0.712	0.515	1.14	0.528	0.968	0.385	2
ATCTCTAAGTAAGACTCAGTTCAGTGAAGAACGC	0.513	0.345	0.42	0.804	-0.0426	0.401	0.351	1.57
ATCTCTAGGTAAAGTTCAGGGAAAGATCGATAGA	2.7	2.5	2.77	1.38	1.98	1.61	0.441	2.18
CCTACTGGGCCAAAGGTCATTGAATCCAATGCTC	4.89	5.95	4.83	1.05	6.52	3.56	0.752	2.23
AGAATGAGGTTAAGATCAGGGTAACAGAATACAT	1.41	2.69	1.65	1.08	2.85	3.16	1.45	0.804
GTACCAAGGTGAATAGGTCTTTGATGAGTAGGCG	1.13	1.15	0.913	0.00774	0.832	1.3	0.641	0.178
GCATATAGGTAAAACAAGGTGAAAGTCCGATTGT	0.61	0.353	0.33	0.273	0.55	4.2	0.967	0.035
CCTCGGGGGACAACAGGAGGTCAGAGCTGCCAGA	3.75	4.66	4.32	0.347	2.89	3.22	1.07	1.19

Sequence	PBM binding z-score [1]	PBM binding z-score [2]	PBM binding z-score [3]	PBM binding z-score [4]	PBM binding z-score [5]	PBM binding z-score [6]	PBM binding z-score [7]	PBM binding z-score [8]
ACTTACGGGCCAACGAGGTTATAGCACGCGTATA	1.08	0.977	0.949	0.889	1.01	1.76	0.399	1.31
GGACCAAGGTGAATAGGTCGTTGATGAGTAGGCG	1.93	2.62	1.51	-0.31	1.81	1.91	0.417	0.294
GGAACGAGGGCAAAGTCGATAGCATCTGTCGACG	0.649	0.932	0.988	2.53	0.723	0.62	-0.445	1.19
AGAATGAGGTTATTAAGATCACGGAATTGCGGTC	0.99	1.37	1.01	2.19	2.01	2.42	0.72	1.73
TCATATAGTTAAAGGTGAAAGTCGAACGATATGA	1.34	1.47	1.18	0.551	2.08	1.23	-0.586	-0.0826
TCGAGTAGGTTACCAATGGGGCATTGAGCTTTCT	0.567	1.1	0.221	0.408	0.672	0.145	-0.895	-0.64
CCTACTAGGCCAAAGGTCATTGATTCCAATGCTC	4.84	6.22	5.49	2.06	6.88	3.67	1.45	2.65
TAGCCTAGGTCATTGGGCCTGTATAGTACGCATC	2.84	3.78	4.29	1.59	3.33	2.74	0.697	1.12
AGAATGAGGTTATTAAGATCTGGGAATTGCGGTC	0.732	1.04	0.692	2.16	1.77	1.99	0.599	0.954
CCTTACGGGTCACGAGGTTATAACACGACGAGCG	3.99	6.07	5.32	1.5	6.99	3.79	0.991	1.63
TCTAGCACGCCAGAGGGTCACTCAAGAGGTACGG	2.3	2.29	1.68	0.0776	2.41	1.48	-0.414	0.501
CCTACTGGGGCATTCAGAGGTCATTGATCATATG	4.07	5.17	3.71	0.683	3.72	3.43	1.19	3.38
TCGAGTAGGTTAGGGGCATTCGGAATGGCGTCGA	0.742	0.5	-0.0301	0.0579	0.52	0.777	0.132	0.956
CCGACTGGGGCAAGGTTATCATAACGCACAGCCA	1.27	1.03	1.08	0.0521	1.12	1	0.224	0.128
CCTGCTAGATCATGGTCAGCTAATCTACAGTATG	-0.429	-0.127	0.142	0.516	-0.185	-0.68	-1.23	-0.86
TAGCCTACGTCATGGGCCAGTATACCACGCGAAC	-0.00941	-0.29	-0.1	-0.76	-0.0748	-0.335	-0.4	-0.575
GGAACGAGGGCCAGTTGATAGCAGAGTTTGATGG	0.014	-0.18	0.0481	-0.0614	0.143	-0.74	-0.812	-0.327
GGAACGAGGGCAAAGTTTATAGCATCTGTCGACG	1.8	2.31	2.04	2.61	2.22	1.63	-0.279	2.22
CCTACTGGGACAAAGGTCATTGATTCCAATGCTC	4.66	5.3	4.6	1.83	5.76	3.57	1.25	2.94
